Data on 40 molecules can be found in PubChem BioAssay.

The structures appear in SMILES notation. Values without a mark were called inactive. Activity calls are given as the source filed them.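 The calls were made as follows, unless noted: active = compound raises insulin release from rat beta cells at 5 mM glucose, no numeric limit stated; inactive = the rest.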

A short description of the first test: stimulators of insulin release from INS-1E, primary screen, cell-based, 5 mM glucose, NPC library (AID 1117329). Also: reference of the scale not given here. The following applies: rat INS-1E insulin secretion, at 10 µM, stronger effect = higher value.
For the molecule `COc1cc(N)c(Cl)cc1C(=O)NC1CCN(CCCOc2ccc(F)cc2)CC1OC` (stereo not given), the insulin secretion stimulation was 7.5%.
Same read-out and setting: the figure for `O=C(OOC(=O)c1ccccc1)c1ccccc1` is -1.3%.
The same measure, in the same setting: the same measure for `C[C@@]12C(=O)OC(=O)[C@]1(C)C1CCC2O1`: 2.3%; for `CCOCC(O)COc1ccc(NC(=O)CC[S+](C)C)cc1` (stereo not given): 0.8%; for `C[N+](C)(C)CCCCCCCCCC[N+](C)(C)C`: 1.7%.
For the molecule `CC[C@@H](CO)NCCN[C@@H](CC)CO`, the insulin secretion stimulation was 2.6%.
In the case of `Cc1ncc(CSSCc2cnc(C)c(O)c2CO)c(CO)c1O`, the insulin secretion stimulation is 1.7%.
Take `O=C(O)CN(CC(=O)O)Cc1cc2c(-c3ccccc3C(=O)O)c3cc(CN(CC(=O)O)CC(=O)O)c(=O)cc-3oc2cc1O`: the insulin secretion stimulation is -0.4%.
Turning to `CC1=C(C/C=C(\C)CCC[C@H](C)CCC[C@H](C)CCCC(C)C)C(=O)c2ccccc2C1=O`, the insulin secretion stimulation was -2.6%.
Turning to `OCCc1ccccc1`, the insulin secretion stimulation was -0.8%.
As for `O=C1c2ccccc2C(=O)C1c1ccc(Br)cc1`, the insulin secretion stimulation was 4.3%.
Turning to `CCOC(=O)c1ccc(O)cc1`, the insulin secretion stimulation is 5.1%.
With `O=C(CCCl)NCc1ccccc1`, the insulin secretion stimulation is 1.8%.
With `CC1(C)[C@@H]2CC[C@@]1(C)C(=O)C2`, the insulin secretion stimulation is 2.4%.
On to `Cc1cc(C(C#N)c2ccc(Cl)cc2)c(Cl)cc1NC(=O)c1cc(I)cc(I)c1O` (stereo not given), for which the insulin secretion stimulation is -0.6%.
For the molecule `CC(C)CCCC(C)N` (stereo not given), the insulin secretion stimulation was 4.9%.
For the molecule `NCCNCCNCCN`, the insulin secretion stimulation was 0.4%.
With `Nc1ncn([C@H]2C[C@H](O)[C@@H](CO)O2)c(=O)n1`, the insulin secretion stimulation was -1.2%.
With `CC(O)Cn1cnc2c1c(=O)n(C)c(=O)n2C` (stereo not given), the insulin secretion stimulation was -0.4%.
Still for that read-out and setting: the same measure for `CC(=O)NCc1c(I)c(NC(C)=O)c(I)c(C(=O)O)c1I`: -0.4%.
Take `O=S(=O)(O)CCCS(=O)(=O)O`: the insulin secretion stimulation was 2.9%.
Consider `CNCc1ccccc1`, for which the insulin secretion stimulation is -0.1%.
On to `CCN(CC)CCOc1ccc2c(c1)C(=O)c1cc(OCCN(CC)CC)ccc1-2`, for which the insulin secretion stimulation is 3.7%.
Still for that read-out and setting: the figure for `CN(C)CCCOc1nn(Cc2ccccc2)c2ccccc12` is 86.5% (active); for `CCCCCCCCCCOc1cc2c(=O)c(C(=O)OCC)c[nH]c2cc1OCC` it is -0.4%.
Turning to `NC(=O)c1cc[n+](CC2=C(C(=O)[O-])N3C(=O)[C@@H](NC(=O)Cc4cccs4)[C@H]3SC2)cc1`, the insulin secretion stimulation is 11.8%.
For the molecule `Cc1c(F)c(N2CCNC(C)C2)cc2c1c(=O)c(C(=O)O)cn2C1CC1` (stereo not given), the insulin secretion stimulation is 1.15%.
As for `Cc1cc2nc3ccc(=[N+](C)C)cc-3sc2cc1N`, the insulin secretion stimulation is -0.6%.
For `NC(=O)C1(N2CCCCC2)CCN(CCCC(=O)c2ccc(F)cc2)CC1`, the insulin secretion stimulation is -0.5%.
For the molecule `CC(=O)NC(Cc1ccccc1)C(=O)O` (stereo not given), the insulin secretion stimulation is -2.3%.
With `O=C(Nc1ccc(C(=O)O)c(O)c1)c1ccccc1`, the insulin secretion stimulation is -1.2%.
Take `CC(C)=CCC/C(C)=C/CO`: the insulin secretion stimulation was 0.7%.
For the molecule `CC1=C(/C=C/C(C)=C/C=C/C(C)=C/C(=O)Nc2ccc(O)cc2)C(C)(C)CCC1`, the insulin secretion stimulation was 2.3%.
On the same count and under the same terms, the figure for `O=C1OC2(c3ccc(O)cc3Oc3cc(O)ccc32)c2ccccc21` is 3.7%.
On to `COc1cc(C(=O)NCCCCCC(=O)O)cc(OC)c1OC`, for which the insulin secretion stimulation was 0.5%.
On to `OC1C(O)C(O)C(O)C(O)C1O` (stereo not given), for which the insulin secretion stimulation was 0.4%.
Still for that read-out and setting: the figure for `Nc1nc(Cl)nc2c1ncn2[C@@H]1O[C@H](CO)[C@@H](O)[C@@H]1F` is 0.1%.
As for `CC(O)(P(=O)(O)O)P(=O)(O)O`, the insulin secretion stimulation was 0.9%.
Regarding `CC(=O)OCC(=O)[C@@]1(O)CCC2C3CCC4=CC(=O)CC[C@]4(C)C3[C@@H](O)C[C@@]21C` (stereo not given in full), the insulin secretion stimulation was -1.3%.
Turning to `NC(=O)CCCCC1CCSS1` (stereo not given), the insulin secretion stimulation was -0.6%.

The next test can be described thus: growth inhibition of GSK3B-pretreated HCT116 cells – cell-based, CellTiter-Glo, 0.2 to 20 µM (AID 1117336;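 active = compounds lowering colon cancer cell viability after pretreatment blocking the GSK3B kinase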). The settings on record: HCT116 viability after GSK3B inhibitor, at 20 µM, stronger effect = higher value. (In general: Cellular ATP, detected with luciferase, serves as a proxy for viable cell number.)
For `COc1cc(N)c(Cl)cc1C(=O)NC1CCN(CCCOc2ccc(F)cc2)CC1OC` (stereo not given), the viability decrease is 20.6%.
On to `O=C(OOC(=O)c1ccccc1)c1ccccc1`, for which the viability decrease was -5.45%.
Regarding `C[C@@]12C(=O)OC(=O)[C@]1(C)C1CCC2O1`, the viability decrease was 83.1% (active).
Take `CCOCC(O)COc1ccc(NC(=O)CC[S+](C)C)cc1` (stereo not given): the viability decrease is -7.6%.
In the case of `C[N+](C)(C)CCCCCCCCCC[N+](C)(C)C`, the viability decrease was 17.6%.
Turning to `CC[C@@H](CO)NCCN[C@@H](CC)CO`, the viability decrease was -8%.
On to `Cc1ncc(CSSCc2cnc(C)c(O)c2CO)c(CO)c1O`, for which the viability decrease was 4.2%.
Same read-out and setting: the figure for `O=C(O)CN(CC(=O)O)Cc1cc2c(-c3ccccc3C(=O)O)c3cc(CN(CC(=O)O)CC(=O)O)c(=O)cc-3oc2cc1O` is 38.8%; for `CC1=C(C/C=C(\C)CCC[C@H](C)CCC[C@H](C)CCCC(C)C)C(=O)c2ccccc2C1=O` it is -3.55%; for `OCCc1ccccc1` it is -30.2%.
`O=C1c2ccccc2C(=O)C1c1ccc(Br)cc1`: the viability decrease is 52.2% (active).
In the case of `CCOC(=O)c1ccc(O)cc1`, the viability decrease is 1.8%.
As for `O=C(CCCl)NCc1ccccc1`, the viability decrease was 0.2%.
Turning to `CC1(C)[C@@H]2CC[C@@]1(C)C(=O)C2`, the viability decrease was 2.6%.
With `Cc1cc(C(C#N)c2ccc(Cl)cc2)c(Cl)cc1NC(=O)c1cc(I)cc(I)c1O` (stereo not given), the viability decrease was 120% (active).
`CC(C)CCCC(C)N` (stereo not given): the viability decrease is 2%.
Turning to `NCCNCCNCCN`, the viability decrease is 0.25%.
As to `Nc1ncn([C@H]2C[C@H](O)[C@@H](CO)O2)c(=O)n1`, the viability decrease is 33.4%.
Consider `CC(O)Cn1cnc2c1c(=O)n(C)c(=O)n2C` (stereo not given), for which the viability decrease was 24.9%.
In the case of `CC(=O)NCc1c(I)c(NC(C)=O)c(I)c(C(=O)O)c1I`, the viability decrease is -16.4%.
For `O=S(=O)(O)CCCS(=O)(=O)O`, the viability decrease was -15.7%.
Consider `CNCc1ccccc1`, for which the viability decrease is -25.9%.
For `CCN(CC)CCOc1ccc2c(c1)C(=O)c1cc(OCCN(CC)CC)ccc1-2`, the viability decrease is -16.4%.
For the molecule `CN(C)CCCOc1nn(Cc2ccccc2)c2ccccc12`, the viability decrease is 21.7%.
With `CCCCCCCCCCOc1cc2c(=O)c(C(=O)OCC)c[nH]c2cc1OCC`, the viability decrease was -29.2%.
`NC(=O)c1cc[n+](CC2=C(C(=O)[O-])N3C(=O)[C@@H](NC(=O)Cc4cccs4)[C@H]3SC2)cc1`: the viability decrease was 10.6%.
Consider `Cc1c(F)c(N2CCNC(C)C2)cc2c1c(=O)c(C(=O)O)cn2C1CC1` (stereo not given), for which the viability decrease was 57.3% (active).
Take `Cc1cc2nc3ccc(=[N+](C)C)cc-3sc2cc1N`: the viability decrease was 90.5% (active).
With `NC(=O)C1(N2CCCCC2)CCN(CCCC(=O)c2ccc(F)cc2)CC1`, the viability decrease is -17.7%.
In the case of `CC(=O)NC(Cc1ccccc1)C(=O)O` (stereo not given), the viability decrease was -0.2%.
`O=C(Nc1ccc(C(=O)O)c(O)c1)c1ccccc1`: the viability decrease is 1.7%.
As to `CC(C)=CCC/C(C)=C/CO`, the viability decrease is -10.3%.
With `CC1=C(/C=C/C(C)=C/C=C/C(C)=C/C(=O)Nc2ccc(O)cc2)C(C)(C)CCC1`, the viability decrease is 98.8% (active).
Still for that read-out and setting: the same measure for `O=C1OC2(c3ccc(O)cc3Oc3cc(O)ccc32)c2ccccc21`: 6.1%; for `COc1cc(C(=O)NCCCCCC(=O)O)cc(OC)c1OC`: 5.7%.
For the molecule `OC1C(O)C(O)C(O)C(O)C1O` (stereo not given), the viability decrease is -3.8%.
Same read-out and setting: the figure for `Nc1nc(Cl)nc2c1ncn2[C@@H]1O[C@H](CO)[C@@H](O)[C@@H]1F` is 44.1% (active).
`CC(O)(P(=O)(O)O)P(=O)(O)O`: the viability decrease was 12.5%.
The same measure, in the same setting: the figure for `CC(=O)OCC(=O)[C@@]1(O)CCC2C3CCC4=CC(=O)CC[C@]4(C)C3[C@@H](O)C[C@@]21C` (stereo not given in full) is -8%.
Regarding `NC(=O)CCCCC1CCSS1` (stereo not given), the viability decrease is -164%.
